A selection: hits, their analogues and other compounds. The true share with any hit is near 11%.
hNpr1 antagonist – human Npr1 receptor antagonism; P16066; HEK293 hNpr1 GloSensor cGMP, ANP-stimulated luminescence; Potency, µM (doses to about 46.3 µM), inactives show top-dose activity change, negative = inhibition, most hits filed as inhibitors; 76,000 tested, 1.6% active; calls by dose curve; further: nearly all actives have a fitted effect of over 60% in size
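HEK293 cells stably expressing human Npr1 and cGMP GloSensor pGS-40F, loaded 2 h with 2% GloSensor reagent, given compound 30 min at room temperature. Luminescence read before and 20 min after 0.1 nM hNppA.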
3T3 cytotox – cytotoxic compounds in NIH 3T3 cells. Potency, µM (series often up to 96.7 µM), inactives show at the highest dose activity change, negative = cytotoxicity, actives largely listed as inhibitors. NIH 3T3 viability, CellTiter-Glo ATP luminescence, 48-72 h. AID 1345082. 94,000 tested, 4.3% active; further: nearly all actives have a fitted effect of over 55% in size
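Mouse fibroblast NIH 3T3 cells, 400 per well, received compound via pintool and were incubated for 48 or 72 hr prior to CellTiter-Glo ATP luminescence measurement.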
HEK293 tox – HEK 293 cell cytotoxicity; HEK 293 viability, ATP luminescence (CellTiter-Glo), 48-72 h; Potency, µM (highest dose often 115 µM), for inactives: top-dose activity change, negative = cytotoxicity, hits mostly inhibitors; 94,000 tested, 6.6% active; further: nearly all actives have a fitted effect of over 60% in size
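HEK 293 cells at 250 cells/well were exposed to compounds by pintool transfer for 48 or 72 hr at 37 degree Celsius, 5% CO2. Viability was read as ATP-coupled luminescence with CellTiter-Glo after 10 min at room temperature.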
Luciferase inh – Photinus pyralis luciferase inhibition; P08659; purified P. pyralis luciferase, luminescence, biochemical; Potency, µM (titrated, usually from 115 µM), actives largely listed as inhibitors; 76,000 tested, 2.5% active; further: nearly all actives have a fitted effect of over 65% in size
Target sequence (P08659 whole entry, looked up): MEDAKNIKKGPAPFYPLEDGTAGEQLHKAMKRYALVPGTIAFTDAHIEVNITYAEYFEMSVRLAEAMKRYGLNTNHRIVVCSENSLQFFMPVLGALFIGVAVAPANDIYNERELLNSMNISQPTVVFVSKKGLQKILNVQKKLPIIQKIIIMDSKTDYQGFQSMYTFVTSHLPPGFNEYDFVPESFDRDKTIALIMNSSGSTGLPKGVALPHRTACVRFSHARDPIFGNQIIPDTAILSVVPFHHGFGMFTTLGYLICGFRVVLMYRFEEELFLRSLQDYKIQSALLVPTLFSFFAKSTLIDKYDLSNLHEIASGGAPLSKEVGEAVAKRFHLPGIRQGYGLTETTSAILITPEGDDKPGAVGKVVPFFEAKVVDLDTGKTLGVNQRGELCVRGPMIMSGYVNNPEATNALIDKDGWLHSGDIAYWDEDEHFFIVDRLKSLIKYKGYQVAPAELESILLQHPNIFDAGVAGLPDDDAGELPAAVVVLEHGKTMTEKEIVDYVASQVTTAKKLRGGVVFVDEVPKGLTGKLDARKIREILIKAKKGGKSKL
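Cell-free enzyme assay, 10nM P. pyralis luciferase, luciferin and ATP each at 10uM. Inhibition profiled over a 6-point titration, read as luminescence.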
Active calls of the source: *; i = inactive; u = inconclusive; x = no result given; ! = not confirmed by another sample; [ ] = dose if it differs, or a comment. Unless noted, the call rests on the fitted dose curve; in most records, active means well fitted curve in the direction sought with a large enough effect; inconclusive means small, poorly fitted or top-dose-only effect, or another doubt; inactive means no such curve, though single readings can be large; an effect the other way counts as inactive or inconclusive. On the % scale 0 is the no-effect control and ±100 the full control effect; potency means the concentration at half of the fitted maximal effect.

SMILES | hNpr1 antagonist | 3T3 cytotox | HEK293 tox | Luciferase inh
CC1=C[C@@H](CNCc2cccnc2)[C@H](C(C)C)C[C@H]1Cc1nnc(-c2ccc(N(C)C)cc2)o1 | u | u | 17.8µM* | i
COc1cccc(-c2cnc3n[nH]c(-c4ccc(F)cc4C)c3n2)c1 | -9.6%[70.6 µM] | u | -23.5%[172 µM] | i
Cc1ccccc1-c1[nH]nc2ncc(-c3cccc(F)c3)nc12 | -22.7%[70.6 µM] | u | 63.1µM* | 20µM*
CCC1Oc2ccc(NC(=O)c3cccc(F)c3)cc2CN(Cc2ccccc2F)C1=O (centres undefined) | -1.8% | u | 35.5µM* | i
CS(=O)(=O)N1C[C@H]2CCN(Cc3c(F)cccc3Cl)C[C@H]21 | 3.5% | -27.3% | u | i
COc1ccc(CC(=O)N2CCCC(C(=O)N3CCC(N4CCOCC4=O)CC3)C2)cc1 (centres undefined) | x | 2.2% | 1.9% | x
COc1ccccc1Nc1ccnc(N2CCCC(C(=O)NC3CCCC3)C2)n1 (centres undefined) | x | 35.5µM* | u | x
COc1ccc(CN2Cc3[nH]nc(-c4cnc(OC)nc4)c3CC2=O)cc1 | -11.9%[70.6 µM] | 8.91µM* | -35.4%[172 µM] | i
COc1cc(F)ccc1-c1cnc2n[nH]c(-c3sccc3C)c2n1 | -10.1%[70.6 µM] | u | 44.7µM* | i
COc1ccccc1-c1ccc2c(C(=O)N3CCN(Cc4ccccc4)CC3)nn(C)c2n1 | x | -16.0% | 1.1% | x
Cc1cc(=O)n(CC(=O)Nc2ccc(C(C)C)cc2)c(N2CCN(c3ccccc3)CC2)n1 | -1.1% | 31.6µM* | u | i
Cc1noc(-c2cccc(OC3CN(C(=O)Nc4ccccc4)C3)c2)n1 | -15.3% | u | u | i
COc1ccc2[nH]c(C[C@@H]3C[C@@H](C(C)C)[C@H](CN)C=C3C)nc2n1 | u | u | u | i
CCC(c1cccs1)N1C(=O)[C@H]2CN(CCC(C)C)C[C@H]2C1=O (some centres undefined) | 2.9% | -28.4% | u | i
CC(C)NC(=O)N1CCN(c2nccc(Nc3ccccc3F)n2)CC1 | x | u | 25.1µM* | x
O=C(Nc1ccc(Cl)cc1)N1Cc2[nH]cnc2C[C@H]1c1nc(-c2ccc(OC(F)(F)F)cc2)no1 | u | 25.1µM* | 20µM* | i
Cn1ccc2c(C(=O)NCCC(N)=O)nc(-c3ccccc3)cc21 | 1.6%[70.6 µM] | 100µM* | -2.8%[172 µM] | i
O=C1NC2(CCN(Cc3ccc(F)cc3)C2)COc2ccccc21 (centres undefined) | -15.6%[70.6 µM] | 28.2µM* | u | i
Cc1cccc2c1nc1n2[C@@H](CNS(=O)(=O)c2ccc(F)cc2)COC1 | u | u | u | i
O=C(Cc1ccccn1)NC1CCCN(Cc2ccc(-c3cncnc3)cc2)C1 (centres undefined) | x | -12.1% | -29.7% | x
COc1ccccc1-c1nccc2c(=O)cc(-c3ccccn3)oc12 | 1.8%[70.6 µM] | u | u | i
O=C(CCc1ccc(O)cc1)N[C@H]1CC[C@H](Nc2nccc(-c3cccnc3)n2)C1 | -11.8% | 50.1µM* | 39.8µM* | i
CC(=O)NCc1nnc2n1C(C(=O)NCc1cccc(C(F)(F)F)c1)CC2 (centres undefined) | x | 3.0% | i | x
CCN1CCN(C(=O)c2cc(-c3ccc(OC)cc3)nc3c2cnn3C)CC1 | x | -24.2% | -11.4% | x
O=C(NCCc1cccs1)c1cc2n(n1)CC(c1ccc(Cl)cc1)OC2 (centres undefined) | u | u | u | i
SMILES | hNpr1 antagonist | 3T3 cytotox | HEK293 tox | Luciferase inh
O=C(NC1CCOCC1)c1cc(-c2ccccc2F)cc2c1OCCN2Cc1cccnc1 | 2.0% | -26.1% | u | i
Cc1nc2ccccc2n1Cc1cc(C(=O)N2CCCC2)no1 | -27.7% | u | 39.8µM* | i
CC(Oc1ccccc1)C(=O)N1CC(Oc2ccccc2-c2nc(-c3ccccc3)no2)C1 (centres undefined) | x | 35.5µM* | 44.7µM* | x
Cc1ccc(C2NC(=O)N(CC(=O)Nc3ccccc3)C3=C2C(=O)OC3)cc1 (centres undefined) | -8.6% | u | u | i
O=C(c1cccnc1)N1CCCN(CCn2nc3n(c2=O)CCCC3)CC1 | x | -13.7% | 0.8% | x
O=C(c1ccc2nc(-c3ccncc3)oc2c1)N1CCOCC1 | x | -26.9% | -21.1% | x
Cc1ccc(S(=O)(=O)N2CC[C@H](c3nc4ccccc4[nH]3)C2)cc1 | -9.2%[70.6 µM] | 89.1µM* | u | i
O=C(NCCC1CCN(C(=O)Nc2cc(F)ccc2F)CC1)c1ccccc1F | x | -24.9% | u | x
CCOCC1(C)COc2ccc(C(=O)Nc3cccnc3)cc2N1 (centres undefined) | 5.8%[70.6 µM] | -14.4%[138 µM] | u | i
Cc1ccc(NC(=O)c2cc(-c3ccc(Cl)cc3Cl)c3nncn3n2)cc1 | x | -18.6% | 0.2% | x
